We go through 16 molecules from paper PMC12864922, “TDP-43 directly inhibits mRNA accumulation in neurites through modulation of mRNA stability”.

Sequences and labels used below:
B1: ENSMUSG00000031028.245|Tub (ssRNA)
RNA: GGGAGUUCUACAGUCCGACGAUCGCUUCGAUAUCCGCAUGCUAGCCCUCCAUUGGGAUGGCACCACUCAUCUGGUGGGCUUGGGAACUCCAAGCUCUUGCCUGUGUGCCAUCUGUGAGAAGCUUCUUGGAGCUGAGACACCAGAGGGAAGCAAAGAGCAUUUAGACAUUGCUUUUUGCUUUGAAAUAGAUAUGUUUGGAAACGCUAAGUAGAAGUUUAAAAAGUAGAGUCAUGUAGAGUCAUGCUUUGAAUAUGUGGGUCAUGCUUUAGAUAUGAAGAGGCUAUGCAGGUAAGGAGGCUGGAUCUCUUGCGGUCGCACUAGUGUGGAAUUCUCGGGUGUCAAGG
B2: ENSMUSG00000028439.189|Fam219a|1:11;21:28 (ssRNA)
RNA: GGGAGUUCUACAGUCCGACGAUCGCUUCGAUAUCCGCAUGCUAACACACACACAUGUACCCGACACACACAUGAGCCUAUCUGUCCAGGGAACCAGAUUGGUGUCCGAGAUGAGGAAAUGGCUGUGGCCUGGGAAAUCAGUGAGAGGCCGCUUGGGAAUGAGAAUGCAGUGGACUGAAAGCACAGCCUGGCCAUCUGGAACCUGGGUUCUGGUCCCAGCCUCGGCAUUCUCCCUGAGCUCCUAAGCAAUUCCCAGGCUUCUCUAGGGCUUCAGUUCUCACAACUGGAAAAUAAAGAGUAGCUGCUCUUGCGGUCGCACUAGUGUGGAAUUCUCGGGUGUCAAGG
B3: ENSMUSG00000031028.94|Tub (ssRNA)
RNA: GGGAGUUCUACAGUCCGACGAUCGCUUCGAUAUCCGCAUGCUAAGCUCUGGUGGUCAGCAGAAAGCACUCCCACUUCAAAAGGGCCCAUUAGGCCCAAAGGGGGUUAGGAGUGGUAGGGAUAGGUGCGUGGCAGGUCCCUGCUAGGAUUGCAGGGGCCUGGCCAUGUGUAUUAGCUGGAGGCUUAGAAUGCUAGCUCAUUUGUUGCUACAGAUUUGCCCAGUGCUUGCACACGUAAGAACCCAGCUCUCAAGGCCAAAUAUCUGAGUGGAUGGGGAUGAUAGGAGUCAUCCAGUAGACUCCCUCUCUUGCGGUCGCACUAGUGUGGAAUUCUCGGGUGUCAAGG
B4: ENSMUSG00000058297.426|Spock2 (ssRNA)
RNA: GGGAGUUCUACAGUCCGACGAUCGCUUCGAUAUCCGCAUGCUAGUGGCAGGCCCCAGGGGUCCAGAAGUUUGUCCCUCUCUAAAACGCUCCCCACCCCAUACUGCUUUUCACCCCACUGAGACCGAGUCCCACAAAGGUAGGCAGAACAGCUGUUCCUGGUGGGGCUGAAGGUUCCCAAGUAGCUUCUAGUUAAGCAAGCUUCGUGUUUCCUCAGGAGCAAGGUCACACAGGUCAGAUUAUUGUCGGUCCUGCGGGCCUCAUCCUUGAAUAAGCUGCCUGCCCAGUUCCUCCAUCCGUGUUCCCUCUUGCGGUCGCACUAGUGUGGAAUUCUCGGGUGUCAAGG
B5: ENSMUSG00000061578.1440|Ksr2 (ssRNA)
RNA: GGGAGUUCUACAGUCCGACGAUCGCUUCGAUAUCCGCAUGCUAUAGAUGCCAAUCAGGAAGGCAAGUAGGAUGGAUGGAUGAGUGAGUGGAUAGGUAGGUAUAUAAAUGGAUGGAUGGGUGAUGGAUGGGUAAAUGAAUGGAUAGGUAUGUGAAUGAAUGGAUGAUGGAUGAAUGGAUGGGUAGGUGGGUAGAUAGGUAUAUGAAUGAAUGGAUGAAUGGAUGGGUGAAUGGAUGGAUAGGUAUGUGAAUAAAUGGAUGGAUGGAUGGAUUGAUUUGUGAAUGAAUGGAUGAAUGGAUGGGUACUCUUGCGGUCGCACUAGUGUGGAAUUCUCGGGUGUCAAGG
B6: ENSMUSG00000061578.1448|Ksr2 (ssRNA)
RNA: GGGAGUUCUACAGUCCGACGAUCGCUUCGAUAUCCGCAUGCUAUAGGUAGGUAUAUAAAUGGAUGGAUGGGUGAUGGAUGGGUAAAUGAAUGGAUAGGUAUGUGAAUGAAUGGAUGAUGGAUGAAUGGAUGGGUAGGUGGGUAGAUAGGUAUAUGAAUGAAUGGAUGAAUGGAUGGGUGAAUGGAUGGAUAGGUAUGUGAAUAAAUGGAUGGAUGGAUGGAUUGAUUUGUGAAUGAAUGGAUGAAUGGAUGGGUAGGUGGGUGGAUGCAUAGGCAAGUAGAUGAAUGAAUAUGUGGGUAGAAGCUCUUGCGGUCGCACUAGUGUGGAAUUCUCGGGUGUCAAGG
B7: ENSMUSG00000061578.1443|Ksr2|85:89;180:184 (ssRNA)
RNA: GGGAGUUCUACAGUCCGACGAUCGCUUCGAUAUCCGCAUGCUAGCAAGUAGGAUGGAUGGAUGAGUGAGUGGAUAGGUAGGUAUAUAAAUGGAUGGAUGGGUGAUGGAUGGGUAAAUGAAUGGAUAGCAUACUGAAUGAAUGGAUGAUGGAUGAAUGGAUGGGUAGGUGGGUAGAUAGGUAUAUGAAUGAAUGGAUGAAUGGAUGGGUGAAUGGAUGGAUAGCAUACUGAAUAAAUGGAUGGAUGGAUGGAUUGAUUUGUGAAUGAAUGGAUGAAUGGAUGGGUAGGUGGGUGGAUGCAUAGGCUCUUGCGGUCGCACUAGUGUGGAAUUCUCGGGUGUCAAGG
B8: ENSMUSG00000061578.1451|Ksr2|37:41;132:136 (ssRNA)
RNA: GGGAGUUCUACAGUCCGACGAUCGCUUCGAUAUCCGCAUGCUAGAUGGAUGGGUGAUGGAUGGGUAAAUGAAUGGAUAGCAUACUGAAUGAAUGGAUGAUGGAUGAAUGGAUGGGUAGGUGGGUAGAUAGGUAUAUGAAUGAAUGGAUGAAUGGAUGGGUGAAUGGAUGGAUAGCAUACUGAAUAAAUGGAUGGAUGGAUGGAUUGAUUUGUGAAUGAAUGGAUGAAUGGAUGGGUAGGUGGGUGGAUGCAUAGGCAAGUAGAUGAAUGAAUAUGUGGGUAGAAGGGUGAGUGGGUGGAUGAACUCUUGCGGUCGCACUAGUGUGGAAUUCUCGGGUGUCAAGG
B9: ENSMUSG00000061578.1439|Ksr2 (ssRNA)
RNA: GGGAGUUCUACAGUCCGACGAUCGCUUCGAUAUCCGCAUGCUAUUGAUUUAGAUGCCAAUCAGGAAGGCAAGUAGGAUGGAUGGAUGAGUGAGUGGAUAGGUAGGUAUAUAAAUGGAUGGAUGGGUGAUGGAUGGGUAAAUGAAUGGAUAGGUAUGUGAAUGAAUGGAUGAUGGAUGAAUGGAUGGGUAGGUGGGUAGAUAGGUAUAUGAAUGAAUGGAUGAAUGGAUGGGUGAAUGGAUGGAUAGGUAUGUGAAUAAAUGGAUGGAUGGAUGGAUUGAUUUGUGAAUGAAUGGAUGAAUGGACUCUUGCGGUCGCACUAGUGUGGAAUUCUCGGGUGUCAAGG
B10: ENSMUSG00000061578.1450|Ksr2 (ssRNA)
RNA: GGGAGUUCUACAGUCCGACGAUCGCUUCGAUAUCCGCAUGCUAUAAAUGGAUGGAUGGGUGAUGGAUGGGUAAAUGAAUGGAUAGGUAUGUGAAUGAAUGGAUGAUGGAUGAAUGGAUGGGUAGGUGGGUAGAUAGGUAUAUGAAUGAAUGGAUGAAUGGAUGGGUGAAUGGAUGGAUAGGUAUGUGAAUAAAUGGAUGGAUGGAUGGAUUGAUUUGUGAAUGAAUGGAUGAAUGGAUGGGUAGGUGGGUGGAUGCAUAGGCAAGUAGAUGAAUGAAUAUGUGGGUAGAAGGGUGAGUGGGUGCUCUUGCGGUCGCACUAGUGUGGAAUUCUCGGGUGUCAAGG
B11: ENSMUSG00000061578.1444|Ksr2|79:83;174:178 (ssRNA)
RNA: GGGAGUUCUACAGUCCGACGAUCGCUUCGAUAUCCGCAUGCUAAGGAUGGAUGGAUGAGUGAGUGGAUAGGUAGGUAUAUAAAUGGAUGGAUGGGUGAUGGAUGGGUAAAUGAAUGGAUAGCAUACUGAAUGAAUGGAUGAUGGAUGAAUGGAUGGGUAGGUGGGUAGAUAGGUAUAUGAAUGAAUGGAUGAAUGGAUGGGUGAAUGGAUGGAUAGCAUACUGAAUAAAUGGAUGGAUGGAUGGAUUGAUUUGUGAAUGAAUGGAUGAAUGGAUGGGUAGGUGGGUGGAUGCAUAGGCAAGUACUCUUGCGGUCGCACUAGUGUGGAAUUCUCGGGUGUCAAGG
B12: ENSMUSG00000061578.1444|Ksr2 (ssRNA)
RNA: B11 RNA with C122G, A123U, U124A, A125U, C126G, C217G, A218U, U219A, A220U, C221G
B13: ENSMUSG00000061578.1441|Ksr2 (ssRNA)
RNA: GGGAGUUCUACAGUCCGACGAUCGCUUCGAUAUCCGCAUGCUACCAAUCAGGAAGGCAAGUAGGAUGGAUGGAUGAGUGAGUGGAUAGGUAGGUAUAUAAAUGGAUGGAUGGGUGAUGGAUGGGUAAAUGAAUGGAUAGGUAUGUGAAUGAAUGGAUGAUGGAUGAAUGGAUGGGUAGGUGGGUAGAUAGGUAUAUGAAUGAAUGGAUGAAUGGAUGGGUGAAUGGAUGGAUAGGUAUGUGAAUAAAUGGAUGGAUGGAUGGAUUGAUUUGUGAAUGAAUGGAUGAAUGGAUGGGUAGGUGGGCUCUUGCGGUCGCACUAGUGUGGAAUUCUCGGGUGUCAAGG
B14: ENSMUSG00000061578.1446|Ksr2 (ssRNA)
RNA: GGGAGUUCUACAGUCCGACGAUCGCUUCGAUAUCCGCAUGCUAUGAGUGAGUGGAUAGGUAGGUAUAUAAAUGGAUGGAUGGGUGAUGGAUGGGUAAAUGAAUGGAUAGGUAUGUGAAUGAAUGGAUGAUGGAUGAAUGGAUGGGUAGGUGGGUAGAUAGGUAUAUGAAUGAAUGGAUGAAUGGAUGGGUGAAUGGAUGGAUAGGUAUGUGAAUAAAUGGAUGGAUGGAUGGAUUGAUUUGUGAAUGAAUGGAUGAAUGGAUGGGUAGGUGGGUGGAUGCAUAGGCAAGUAGAUGAAUGAAUACUCUUGCGGUCGCACUAGUGUGGAAUUCUCGGGUGUCAAGG
B15: ENSMUSG00000061578.1442|Ksr2 (ssRNA)
RNA: GGGAGUUCUACAGUCCGACGAUCGCUUCGAUAUCCGCAUGCUAAGGAAGGCAAGUAGGAUGGAUGGAUGAGUGAGUGGAUAGGUAGGUAUAUAAAUGGAUGGAUGGGUGAUGGAUGGGUAAAUGAAUGGAUAGGUAUGUGAAUGAAUGGAUGAUGGAUGAAUGGAUGGGUAGGUGGGUAGAUAGGUAUAUGAAUGAAUGGAUGAAUGGAUGGGUGAAUGGAUGGAUAGGUAUGUGAAUAAAUGGAUGGAUGGAUGGAUUGAUUUGUGAAUGAAUGGAUGAAUGGAUGGGUAGGUGGGUGGAUGCUCUUGCGGUCGCACUAGUGUGGAAUUCUCGGGUGUCAAGG
B16: ENSMUSG00000061578.1445|Ksr2 (ssRNA)
RNA: GGGAGUUCUACAGUCCGACGAUCGCUUCGAUAUCCGCAUGCUAGAUGGAUGAGUGAGUGGAUAGGUAGGUAUAUAAAUGGAUGGAUGGGUGAUGGAUGGGUAAAUGAAUGGAUAGGUAUGUGAAUGAAUGGAUGAUGGAUGAAUGGAUGGGUAGGUGGGUAGAUAGGUAUAUGAAUGAAUGGAUGAAUGGAUGGGUGAAUGGAUGGAUAGGUAUGUGAAUAAAUGGAUGGAUGGAUGGAUUGAUUUGUGAAUGAAUGGAUGAAUGGAUGGGUAGGUGGGUGGAUGCAUAGGCAAGUAGAUGAACUCUUGCGGUCGCACUAGUGUGGAAUUCUCGGGUGUCAAGG

Numbering of substitutions follows the chain as printed. The full ranking holds about 9,900 sequences; the median of “r (bound/input frequency ratio)” is about 0.7, and the highest 2% start at about 6.5. The sample holds the highest values, similar sequences and a random draw of the others, so the mix is not that of the screen.

Chain of TDP-43 (Q13148 whole entry): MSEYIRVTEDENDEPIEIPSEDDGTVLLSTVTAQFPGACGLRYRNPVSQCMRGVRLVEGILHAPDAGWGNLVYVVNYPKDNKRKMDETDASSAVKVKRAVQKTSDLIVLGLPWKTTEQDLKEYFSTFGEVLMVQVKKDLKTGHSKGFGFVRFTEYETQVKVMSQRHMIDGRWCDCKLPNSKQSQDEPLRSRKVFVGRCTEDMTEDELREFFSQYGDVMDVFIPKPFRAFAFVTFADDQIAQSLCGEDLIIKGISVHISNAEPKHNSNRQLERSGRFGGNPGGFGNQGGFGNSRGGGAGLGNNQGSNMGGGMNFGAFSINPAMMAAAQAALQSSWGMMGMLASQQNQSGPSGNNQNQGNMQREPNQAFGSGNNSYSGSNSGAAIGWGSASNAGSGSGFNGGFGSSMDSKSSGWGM

The test concerns the target TDP-43 (Homo sapiens, UniProt Q13148 1-414). In words: RNA Bind-n-Seq with designed 260-mer pool; 25 mM Tris-HCl, 150 mM KCl, 3 mM MgCl2, BSA (printed 500 mg/mL), 20 units/mL SUPERase IN; pH not stated; 500 nM RNA pool, 1 h, 4 C; TDP-43 5, 50, 500 nM; high values mean tight binding. Conditions: protein: recombinant; tags: SBP (GST cleaved off with PreScission; pGEX-GST-SBP). Put shortly:
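Streptavidin beads captured recombinant SBP-tagged TDP-43 at 5, 50 or 500 nM, and the beads were incubated for 1 h at 4 °C with 500 nM of an in vitro-transcribed pool of 260-nt 3′ UTR oligos in 25 mM Tris-HCl, 150 mM KCl, 3 mM MgCl2, BSA and SUPERase IN. After washing, bound RNA was eluted with biotin, reverse transcribed, PCR-amplified and sequenced. Binding is reported as R, the mapped-read-normalized abundance of each oligo in the bound sample divided by its abundance in the input. Two independent protein batches served as duplicates.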
Take B1: the binding signal was 2.93 R (bound/input frequency ratio).

In the case of B2, the binding signal is 0.604 R (bound/input frequency ratio).

As to B3, the binding signal is 0.759 R (bound/input frequency ratio).

For B4, the binding signal was 0.272 R (bound/input frequency ratio).

Regarding B5, the binding signal was 11.5 R (bound/input frequency ratio).

Turning to B6, the binding signal is 6.14 R (bound/input frequency ratio).

For the molecule B7, the binding signal is 6.75 R (bound/input frequency ratio).

Consider B8, for which the binding signal is 5.32 R (bound/input frequency ratio).

Consider B9, for which the binding signal was 6.02 R (bound/input frequency ratio).

As for B10, the binding signal is 4.15 R (bound/input frequency ratio).

Consider B11, for which the binding signal was 5.84 R (bound/input frequency ratio).

For the molecule B12, the binding signal is 3.7 R (bound/input frequency ratio).

On to B13, for which the binding signal was 5.22 R (bound/input frequency ratio).

In the case of B14, the binding signal was 11 R (bound/input frequency ratio).

For B15, the binding signal is 7.5 R (bound/input frequency ratio).

B16: the binding signal was 4.8 R (bound/input frequency ratio).
